Test results: ChEMBL document CHEMBL4513135, “CO-ADD screening of IQOG CSIS (Spain) compounds”
Entries with a potency or affinity are not part of this list.

Assays:
Staphylococcus aureus = conditions: Concentration 32 ug.mL-1; ASSAY_TEST Inhibition of Bacterial Growth; detection method Absorption (OD600); MEDIA CAMHB; plate type 384well; NBS; CORNING #3640; time 18 hr
Escherichia coli = conditions: Concentration 32 ug.mL-1; ASSAY_TEST Inhibition of Bacterial Growth; detection method Absorption (OD600); MEDIA CAMHB; plate type 384well; NBS; CORNING #3640; time 18 hr

COc1ccc(-c2cc(-c3cc4ccc(OC)cc4nc3Cl)cc(=O)[nH]2)cc1
Inhibition (Staphylococcus aureus): 18.65%
Inhibition (Escherichia coli): -13.67%

N#CC1(Br)C(=NBr)Oc2ccc3ccccc3c2C1c1cccc([N+](=O)[O-])c1 (stereo not given)
Inhibition (Staphylococcus aureus): 29.27%
Inhibition (Escherichia coli): -20.79%

C=C1CN(Cc2ccccc2)c2c(C#N)c(-c3ccccc3)c(C#N)c(=N)n21
Inhibition (Staphylococcus aureus): 44.91%
Inhibition (Escherichia coli): -0.81%

C#CCN(C)c1nc(NCC2CCN(Cc3ccccc3)CC2)c(C#N)c(-c2ccccc2)c1C#N.Cl
Inhibition (Staphylococcus aureus): 36.49%
Inhibition (Escherichia coli): -7.12%

Cl.NC1(C(=O)O)CC1c1ccccc1 (stereo not given)
Inhibition (Staphylococcus aureus): 12.81%
Inhibition (Escherichia coli): 11.66%

N#C/C(=C\c1ccccc1)C(=O)c1ccccc1
Inhibition (Staphylococcus aureus): 10.5%
Inhibition (Escherichia coli): 8.34%

O=C(N/N=C/c1cccc(Cl)c1)c1cc2ccccc2[nH]1
Inhibition (Staphylococcus aureus): -16.68%
Inhibition (Escherichia coli): -12.27%

Nc1c2c(nc3c1C(c1ccccc1)c1ccc4ccccc4c1O3)CCCC2 (stereo not given)
Inhibition (Staphylococcus aureus): 23.6%
Inhibition (Escherichia coli): -5.04%

CCCCNNC(=O)c1cc2ccccc2[nH]1
Inhibition (Staphylococcus aureus): 0.71%
Inhibition (Escherichia coli): -2.05%

COc1ccc(-c2cc(-c3cc4ccccc4nc3Cl)cc(=O)[nH]2)cc1
Inhibition (Staphylococcus aureus): 22.93%
Inhibition (Escherichia coli): -12.6%

N#CC1(Br)C(=NBr)Oc2ccc3ccccc3c2C1c1ccc([N+](=O)[O-])cc1 (stereo not given)
Inhibition (Staphylococcus aureus): 17.16%
Inhibition (Escherichia coli): -19.01%

Nc1c2c(nc3c1C(c1ccc(Cl)c(Cl)c1)c1ccc4ccccc4c1O3)CCCC2 (stereo not given)
Inhibition (Staphylococcus aureus): -15.84%
Inhibition (Escherichia coli): -11.77%

O=Cc1c(-c2ccc(Br)cc2)nc2ccccn12
Inhibition (Staphylococcus aureus): 3.95%
Inhibition (Escherichia coli): 9.28%

Cc1nc(Nc2ccccc2)c2c(C)nn(-c3ccccc3)c2n1
Inhibition (Staphylococcus aureus): 15.21%
Inhibition (Escherichia coli): 8.02%

CN(Cc1cn(Cc2ccccc2)nn1)Cc1cc2cc(OCCCC3CCN(Cc4ccccc4)CC3)ccc2n1C
Inhibition (Staphylococcus aureus): 10.05%
Inhibition (Escherichia coli): -17.67%

Br.C#CCNCc1ccccc1
Inhibition (Staphylococcus aureus): 25.93%
Inhibition (Escherichia coli): 20.8%

CC1=NC(=Cc2ccc([N+](=O)[O-])cc2)C(=O)O1
Inhibition (Staphylococcus aureus): 3.5%
Inhibition (Escherichia coli): -3.97%

CC1=N/C(=C(\C)c2ccccc2)C(=O)O1
Inhibition (Staphylococcus aureus): -1.19%
Inhibition (Escherichia coli): 0.61%

COc1cc(C=NNC(=O)Cc2c[nH]c3ccccc23)ccc1O
Inhibition (Staphylococcus aureus): 8.14%
Inhibition (Escherichia coli): -0.45%

N#CC1(Br)C(=NBr)Oc2ccc3ccccc3c2C1c1ccccc1 (stereo not given)
Inhibition (Staphylococcus aureus): 7.34%
Inhibition (Escherichia coli): 1.03%

N#Cc1cc2c(N)c3c(nc2nc1N1CCCCC1)CCCC3
Inhibition (Staphylococcus aureus): 29.29%
Inhibition (Escherichia coli): 3.13%

CCOC(=O)c1c(C)nc2nc3c(c(N)c2c1-c1ccc(Cl)cc1)CCCCC3
Inhibition (Staphylococcus aureus): 2.05%
Inhibition (Escherichia coli): -16.85%

O=C(N/N=C/Cc1ccccc1)c1cc2ccccc2[nH]1
Inhibition (Staphylococcus aureus): 10.17%
Inhibition (Escherichia coli): 9.88%

CC(=NNC(N)=O)c1c[nH]c2ccccc12
Inhibition (Staphylococcus aureus): 2.54%
Inhibition (Escherichia coli): 16.24%

NC(=O)N/N=C/c1c[nH]c2ccccc12
Inhibition (Staphylococcus aureus): 3.48%
Inhibition (Escherichia coli): 5.19%

COc1cccc(C2c3ccc4ccccc4c3OC(=NBr)C2(Br)C#N)c1 (stereo not given)
Inhibition (Staphylococcus aureus): 27.48%
Inhibition (Escherichia coli): -7.21%

C#CCN(C)Cc1cc2cc(OCOc3ccc4c(c3)cc(CN(C)CC#C)n4C)ccc2n1C
Inhibition (Staphylococcus aureus): 15.95%
Inhibition (Escherichia coli): -10.88%

COc1ccc2c(c1)cc(CNc1ccccc1)n2C
Inhibition (Staphylococcus aureus): 20.09%
Inhibition (Escherichia coli): -6.35%

N#Cc1c(N)nc(N2CCCCC2)c(C#N)c1-c1ccccc1
Inhibition (Staphylococcus aureus): 14.68%
Inhibition (Escherichia coli): -11.69%

COc1ccc(C2C(C#N)=C(N)Oc3c2ccc2ccccc32)c(OC)c1 (stereo not given)
Inhibition (Staphylococcus aureus): 5.1%
Inhibition (Escherichia coli): 0.79%

Cc1nn(-c2ccccc2)c2nc(C)n3nc(-c4ccccc4)nc3c12
Inhibition (Staphylococcus aureus): 16.28%
Inhibition (Escherichia coli): 8.31%

Cc1n[nH]c2c1C(c1ccc([N+](=O)[O-])cc1)C(C#N)=C(N)O2 (stereo not given)
Inhibition (Staphylococcus aureus): 4.71%
Inhibition (Escherichia coli): 12.5%

COc1ccc(C=C2N=C(c3ccccc3)SC2=O)cc1
Inhibition (Staphylococcus aureus): 12.36%
Inhibition (Escherichia coli): 7.03%

Cn1cc(C=O)c2ccccc21
Inhibition (Staphylococcus aureus): -0.04%
Inhibition (Escherichia coli): -4.32%

Cn1ccnc1C1C2=C(CC(C)(C)CC2=O)Oc2nc3c(c(N)c21)CCC3 (stereo not given)
Inhibition (Staphylococcus aureus): 12%
Inhibition (Escherichia coli): -19.85%

Cn1ccnc1C1c2ccc3cccnc3c2Oc2nc3c(c(N)c21)CCC3 (stereo not given)
Inhibition (Staphylococcus aureus): 14.96%
Inhibition (Escherichia coli): -15.51%

N#Cc1cc(C#N)c(NCCCCC2CCN(Cc3ccccc3)CC2)nc1N
Inhibition (Staphylococcus aureus): 36.38%
Inhibition (Escherichia coli): -9.24%

O=C(COc1ccc2ccccc2c1)N/N=C/c1c[nH]c2ccccc12
Inhibition (Staphylococcus aureus): 3.21%
Inhibition (Escherichia coli): 6.84%

O=Cc1ccc(OCCO[N+](=O)[O-])cc1
Inhibition (Staphylococcus aureus): 6.78%
Inhibition (Escherichia coli): 18.31%

O=C(NNC(Cc1ccccc1)Cc1ccccc1)c1cc2ccccc2[nH]1
Inhibition (Staphylococcus aureus): -3.72%
Inhibition (Escherichia coli): -3.49%
